The source of these data is PubChem BioAssay (EPA / NIEHS).

Inconclusive results are not listed. The source made the active and inactive calls. How the source made its calls: active means hit-call score of the fitted dose curve at least 0.9, where 1 is the maximum; inconclusive means response in the unintended direction; inactive means score below 0.9.

One test is described as follows: Tanguay_ZF_120hpf_SOMI_legacy: (Legacy) Oregon State University Tanguay Lab 120 Hour Post-fertilization zebrafish Assay for Somite Malformation (AID 2283647). A digest of the protocol:
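Dechorionated Tropical 5D wild-type zebrafish embryos, one per well from 6 hpf, statically exposed at 28C to 120 hpf in 0.64% DMSO; somite malformation scored present/absent by brightfield; trimethyltin 5 uM positive control; dead embryos not scored.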
For the molecule `CCOc1cc(C(C)(C)C)ccc1C1COC(c2c(F)cccc2F)=N1` (centres undefined), the outcome was inactive.
Same read-out and setting: the entry for `O=C(Nc1ccccc1-c1ccc(Cl)cc1)c1cccnc1Cl` is “inactive”; for `CCCCC(O)(Cn1cncn1)c1ccc(Cl)cc1Cl` (centres undefined) it is “inactive”.
Same read-out and setting: with `CCCCOCN(C(=O)CCl)c1c(CC)cccc1CC` the entry was “inactive”.
On to `CO/N=C(/C1=NOCCO1)c1ccccc1Oc1ncnc(Oc2ccccc2Cl)c1F`, for which the result was inactive.
The same measure, in the same setting: the entry for `COC(=O)NC(=S)Nc1ccccc1NC(=S)NC(=O)OC` is “inactive”; for `CNC(=O)Oc1cccc2ccccc12` it is “inactive”; for `COCC(=O)N(c1c(C)cccc1C)C(C)C(=O)OC` (centres undefined) it is “inactive”.
The same measure, in the same setting: the entry for `Nc1c(Cl)c(F)nc(OCC(=O)O)c1Cl` is “inactive”; for `CSC(=O)c1c(C(F)F)nc(C(F)(F)F)c(C(=O)SC)c1CC(C)C` it is “inactive”.
As for `CCOc1nc(C(Cl)(Cl)Cl)ns1`, the outcome was inactive.
On the same count and under the same terms, with `CC(C)N1C(=O)N(c2ccccc2)CSC1=NC(C)(C)C` the entry was “inactive”; with `CN/C(=N\[N+](=O)[O-])NCc1cnc(Cl)s1`, “inactive”.
On the same count and under the same terms, with `Cc1cnc(C2=NC(C)(C(C)C)C(=O)N2)c(C(=O)O)c1` (centres undefined) the entry was “inactive”; with `CCN(CC)c1nc(C)cc(OP(=S)(OC)OC)n1`, “inactive”; with `CC(C)Nc1nc(Cl)nc(NC(C)C)n1`, “inactive”.
Still for that read-out and setting: with `CCOC(=O)C(C)OC(=O)c1cc(Oc2ccc(C(F)(F)F)cc2Cl)ccc1[N+](=O)[O-]` (centres undefined) the entry was “inactive”.
Consider `COC(=O)N(C(=O)N1CO[C@@]2(C(=O)OC)Cc3cc(Cl)ccc3C2=N1)c1ccc(OC(F)(F)F)cc1`, for which the call was inactive.
On the same count and under the same terms, with `Cc1ccc(N=CN(C)C=Nc2ccc(C)cc2C)c(C)c1` the entry was “inactive”; with `Clc1cccc(C(Cl)(Cl)Cl)n1`, “inactive”.
On the same count and under the same terms, with `C=C(C)CN(CC)c1c([N+](=O)[O-])cc(C(F)(F)F)cc1[N+](=O)[O-]` the entry was “inactive”; with `CC(C)N1C(=O)c2ccccc2NS1(=O)=O`, “inactive”.
Regarding `CCNC(=O)NC(=O)C(C#N)=NOC`, the AC50 is 41.6 µM (active).

The next test is described as follows: Tanguay_ZF_120hpf_PFIN_legacy: (Legacy) Oregon State University Tanguay Lab 120 Hour Post-fertilization zebrafish Assay for Pectoral Fin Malformation (AID 2283648).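 Further: each larva judged yes or no for fin defect by brightfield with dead larvae skipped.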 The procedure, abridged:
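Binary pectoral fin malformation call at 120 hpf by brightfield microscopy; 5D wild-type zebrafish, chorion removed at 4 hpf, one embryo per well from 6 hpf, static exposure at 28C; DMSO (0.64% final) as baseline.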
For `CCOc1cc(C(C)(C)C)ccc1C1COC(c2c(F)cccc2F)=N1` (centres undefined), the result was inactive.
`Nc1c(Cl)c(Cl)nc(C(=O)O)c1Cl`: the call was inactive.
Still for that read-out and setting: the entry for `O=C(Nc1ccccc1-c1ccc(Cl)cc1)c1cccnc1Cl` is “inactive”; for `CCNP(=S)(OC)O/C(C)=C/C(=O)OC(C)C` (centres undefined) it is “inactive”; for `CCCCC(O)(Cn1cncn1)c1ccc(Cl)cc1Cl` (centres undefined) it is “inactive”.
As for `CCCCOCN(C(=O)CCl)c1c(CC)cccc1CC`, the outcome was inactive.
As for `CO/N=C(/C1=NOCCO1)c1ccccc1Oc1ncnc(Oc2ccccc2Cl)c1F`, the result was inactive.
Same read-out and setting: the entry for `COC(=O)NC(=S)Nc1ccccc1NC(=S)NC(=O)OC` is “inactive”; for `CSC(=O)c1c(C(F)F)nc(C(F)(F)F)c(C(=O)SC)c1CC(C)C` it is “inactive”.
Still for that read-out and setting: with `Clc1nc(Cl)nc(Nc2ccccc2Cl)n1` the entry was “inactive”.
On to `CC1(C)CCC(=Cc2ccc(Cl)cc2)C1(O)Cn1cncn1` (centres undefined), for which the outcome was inactive.
Still for that read-out and setting: the entry for `CN=C=S` is “inactive”; for `CC(C)C1(C)N=C(c2ncccc2C(=O)O)NC1=O` (centres undefined) it is “inactive”.
Regarding `CC(C)N1C(=O)N(c2ccccc2)CSC1=NC(C)(C)C`, the call was inactive.
On the same count and under the same terms, with `CN/C(=N\[N+](=O)[O-])NCc1cnc(Cl)s1` the entry was “inactive”.
Regarding `Cc1cnc(C2=NC(C)(C(C)C)C(=O)N2)c(C(=O)O)c1` (centres undefined), the molecule was classed as inactive.
On the same count and under the same terms, the entry for `C=CCOC(=O)C(C)(C)OC(=O)c1cc(-n2c(=O)cc(C(F)(F)F)n(C)c2=O)ccc1Cl` is “inactive”; for `CCN(CC)c1nc(C)cc(OP(=S)(OC)OC)n1` it is “inactive”.
Regarding `CC(C)Nc1nc(Cl)nc(NC(C)C)n1`, the molecule was called inactive.
Still for that read-out and setting: with `CCOC(=O)C(C)OC(=O)c1cc(Oc2ccc(C(F)(F)F)cc2Cl)ccc1[N+](=O)[O-]` (centres undefined) the entry was “inactive”; with `COC(=O)N(C(=O)N1CO[C@@]2(C(=O)OC)Cc3cc(Cl)ccc3C2=N1)c1ccc(OC(F)(F)F)cc1`, “inactive”.
For the molecule `O=c1n(Cl)c(=O)n(Cl)c(=O)n1Cl`, the molecule was called inactive.
Still for that read-out and setting: the entry for `Cc1ccc(N=CN(C)C=Nc2ccc(C)cc2C)c(C)c1` is “inactive”; for `Clc1cccc(C(Cl)(Cl)Cl)n1` it is “inactive”; for `OC(c1ccc(Cl)cc1)(c1ccc(Cl)cc1)C(Cl)(Cl)Cl` it is “inactive”.
Still for that read-out and setting: the entry for `CC(C)=CC1C(C(=O)OCc2coc(Cc3ccccc3)c2)C1(C)C` (centres undefined) is “inactive”; for `C=C(C)CN(CC)c1c([N+](=O)[O-])cc(C(F)(F)F)cc1[N+](=O)[O-]` it is “inactive”; for `O=C(O)c1c(Cl)ccc2cc(Cl)cnc12` it is “inactive”.
Same read-out and setting: the entry for `CC(C)N1C(=O)c2ccccc2NS1(=O)=O` is “inactive”.
For the molecule `CCNC(=O)NC(=O)C(C#N)=NOC`, the AC50 is 45.6 µM (active).
As to `COC(=O)NS(=O)(=O)c1ccc(N)cc1`, the call was inactive.
